For eight compounds, Potency, outcome and activity change, positive = activation results are on record in PubChem BioAssay (Tox21).

Unmarked numbers belong to inactive results. Records with an inconclusive call do not appear. The source made the active and inactive calls. Unless noted, calls follow the shape of the dose curve; as a rule, active = well fitted curve in the direction sought with a large enough effect in the repeat runs; inconclusive = weak or mixed curves; inactive = no such curve, though single readings can be large; an effect the other way counts as inactive or inconclusive.

In assay [1] the target is Luciferin 4-monooxygenase (Photinus pyralis) (UniProt P08659). The assay is described as follows: qHTS assay to identify small molecule inhibitors of firefly luciferase (AID 1224835). Also: nearly all actives have a fitted effect of over 25% in size. Also: potency is read from the fitted curve at half-maximal effect. The method in brief:
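Inhibition of purified Photinus luciferase is measured by luminescence. Substrate levels (D-luciferin, ATP) sit at their KM values. Each compound is tested in a concentration series.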

A short description of assay [2]: qHTS assay to identify small molecule agonists of the constitutive androstane receptor (CAR) signaling pathway - cell viability counter screen (AID 1224836). Also: nearly all actives have a fitted effect of over 45% in size. Also: potency is read from the fitted curve at half-maximal effect. In a few lines:
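Using CellTiter-Fluor, viability of HepG2 cells harbouring hCAR and CYP2B6-2.2kb was measured following 23 h incubation with a 15-concentration compound series plus PK11195 (0.75 uM final).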
(Quantitative high-throughput screening tests each substance at several concentrations.)

The nature of assay [3]: qHTS assay to identify small molecule antagonists of the constitutive androstane receptor (CAR) signaling pathway - cell viability counter screen (AID 1224837). Also: nearly all actives have a fitted effect of over 45% in size. In a few lines: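 In quantitative HTS format, compounds at 15 concentrations were applied to HepG2 cells double-transfected with hCAR and CYP2B6-2.2kb under 50 nM CITCO stimulation; live-cell protease activity was read after 23 hr via CellTiter-Fluor.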

The target of assay [4] is Nuclear receptor subfamily 1 group I member 3 (Homo sapiens) (UniProt Q14994). The assay is described as follows: qHTS assay to identify small molecule antagonists of the constitutive androstane receptor (CAR) signaling pathway (AID 1224838). Also: nearly all actives have a fitted effect of over 40% in size. Also: potency is read from the fitted curve at half-maximal effect. In a few lines:
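CITCO-stimulated (50 nM final) HepG2 cells stably transfected with hCAR and CYP2B6-2.2kb luciferase were exposed to compounds at 15 concentrations for 24 h at 37 C/5% CO2. A luciferase reagent was added and luminescence recorded after 30 min.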

The target is the same in assay [5]. As to the kind of experiment: qHTS assay to identify small molecule agonists of the constitutive androstane receptor (CAR) signaling pathway (AID 1224839). Also: nearly all actives have a fitted effect of over 15% in size. Also: potency is read from the fitted curve at half-maximal effect.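 As to activation: HepG2 cells stably carrying human CAR and a CYP2B6 luciferase reporter.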 In a few lines: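 Double-stable HepG2 cells (hCAR, CYP2B6-2.2kb) seeded 4 h before compound addition. Exposure 24 h with 0.75 uM PK11195 final. Luciferase detected by ONE-Glo.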
Assay [6] deals with Thyrotropin receptor (Homo sapiens) (UniProt P16473). The assay is described as follows: qHTS assay to identify small molecule agonists of the thyroid stimulating hormone receptor (TSHR) signaling pathway (AID 1224843; calls by dose curve; also: nearly all actives have a fitted effect of over 45% in size). In a few lines:
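Agonist activity read as cAMP rise via d2/cryptate HTRF competition, 1 h room-temperature detection, in HEK293 cells expressing TSHR. Fifteen-point titrations, each run in triplicate, with a 30 min room-temperature incubation beforehand.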

A short description of assay [7]: qHTS assay to identify small molecule agonists of the hypoxia (HIF-1) signaling pathway - cell viability counter screen (AID 1224844; calls by dose curve; also: nearly all actives have a fitted effect of over 50% in size; also: potency is read from the fitted curve at half-maximal effect). The method in brief: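 Same wells as the HIF-1 reporter screen; ME-180 cells carrying HRE-bla, 17 hr treatment at 37C; CellTiter-Glo luminescence read after 30 min at room temperature.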
The nature of assay [8]: qHTS assay to identify small molecule agonists of the hypoxia (HIF-1) signaling pathway (AID 1224846; active = well fitted activation curve with a large enough effect in the signal ratio in the repeat runs, not every such curve was filed as active; the % refers to the signal ratio). In a few lines: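 In ME-180 cells bearing an HRE-bla construct, 17 h treatment with DMSO-dissolved compounds at 37C was followed by CCF4-AM loading to quantify reporter induction.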
A short description of assay [9]: qHTS RealTime-Glo MT Cell Viability Assay in HepG2 cells - 24 hour (AID 1224867). Also: nearly all actives have a fitted effect of over 50% in size. The method in brief:
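HepG2 cells (600/well) were dispensed with RealTime-Glo reagents, incubated 5 h at 37 °C, then treated with compounds in DMSO for up to 40 h. Nonlytic NanoLuc luminescence reflecting viable cells was read at each stated time point.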

A short description of assay [10]: A CellTox Green Cytotoxicity Assay to monitor cytotoxicity in HEK293 cells - 0 hour (AID 1224869). Also: nearly all actives have a fitted effect of over 50% in size. The method in brief: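 Homogeneous no-lysis format: HEK293 cell suspension mixed with CellTox Green reagent, seeded, incubated 5 h at 37 C/5% CO2, then dosed by pintool with compound in DMSO.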
Assay [11] can be described thus: qHTS RealTime-Glo MT Cell Viability Assay in HepG2 cells - 40 hour (AID 1224870). Also: nearly all actives have a fitted effect of over 50% in size. In a few lines:
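Real-time viability: cells seeded at 600 per well together with NanoLuc and cell-permeant prosubstrate, compounds added after 5 h incubation. Luminescence tracked at 0, 8, 16, 24, 32 and 40 h of exposure.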

Assay [12] in a line: qHTS assay to identify small molecule antagonists of the estrogen related receptor (ERR) signaling pathway from Tox21 library - cell viability counter screen (AID 1224834). Also: nearly all actives have a fitted effect of over 30% in size. Also: potency is read from the fitted curve at half-maximal effect. In a few lines: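 In this quantitative HTS format, ERR cells receive compounds in DMSO and are incubated for 17.5 h at 37 C. Live-cell protease activity is then detected with CellTiter-Fluor.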
A short description of assay [13]: qHTS assay to identify small molecule antagonists of the estrogen related receptor signaling pathway with the pleiotropic PPARgamma coactivator (PGC) from Tox21 10K library - cell viability counter screen (AID 1224840; active = well fitted cell-killing curve with a large enough effect in the repeat runs, not every such curve was filed as active; also: nearly all actives have a fitted effect of over 40% in size). In a few lines:
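Viability counter screen, PGC/ERR cells: 17.5 h compound exposure at 37 C, CellTiter-Fluor fluorescence endpoint.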

Assay [14] is described as follows: qHTS assay to identify small molecule agonists of H2AX (AID 1224845; active = well fitted activation curve with a large enough effect in the signal ratio in the repeat runs, not every such curve was filed as active; the % refers to the signal ratio). The method in brief:
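Phospho-H2AX Ser139 measured by HTRF (ex 320 nm; em 665 and 620 nm) after 24 hr antibody incubation. Compounds, 15 concentrations, 0.76% DMSO, were applied to CHO-K1 cells for 3hr at 37C before lysis.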

The nature of assay [15]: qHTS assay to identify small molecule agonists of H2AX - cell viability counter screen (AID 1224847; calls by dose curve; also: top concentration of the series differs between compounds; nearly all actives have a fitted effect of over 30% in size). In a few lines: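 Quantitative HTS viability measurement: CHO-K1 wild-type cells in serum (10% FBS) medium, short 3 hr drug exposure at 37C with 0.76% DMSO, CellTiter-Glo luminescent detection.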
Assay [16] in a line: qHTS RealTime-Glo MT Cell Viability Assay in HEK293 cells - 32 hour (AID 1224868). Also: nearly all actives have a fitted effect of over 50% in size. Also: potency is read from the fitted curve at half-maximal effect. The method in brief: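 HEK293 cells seeded with NanoLuc/prosubstrate reagent, rested 5 h at 37 C, then dosed and kept at 37 C up to 40 h. Nonlytic real-time luminescence from viable cells read at 0, 8, 16, 24, 32 and 40 h.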
Assay [17] is described as follows: qHTS assay to identify small molecule antagonists of the estrogen related receptor signaling pathway with the pleiotropic PPARgamma coactivator (PGC) from Tox21 10K library (AID 1224841; call rule not given here). The method in brief:
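In the PGC/ERR line, DMSO solutions of test chemicals are pin-delivered to 2,000 cells/well six hours after dispensing. Following eighteen hours' incubation, One-Glo reagent is added and luminescence recorded.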

A short description of assay [18]: qHTS assay to identify small molecule antagonists of the estrogen related receptor (ERR) signaling pathway from Tox21 library (AID 1224848). Also: nearly all actives have a fitted effect of over 50% in size. Also: potency is read from the fitted curve at half-maximal effect. In a few lines: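 Luciferase luminescence (ONE-Glo, 30 min room temperature) was the read-out. Cells of the NTP-supplied ERR line, 2,000 per well, were given 6 h at 37 C before compound addition in DMSO and 18 h exposure at 37 C.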

Assay [19] is described as follows: qHTS assay to identify small molecule agonists of the estrogen related receptor (ERR) signaling pathway from Tox21 library (AID 1224849; calls by dose curve; also: nearly all actives have a fitted effect of over 15% in size). The settings on record: ERR reporter cell line, ONE-Glo luciferase, 18 h; at 92.4 µM (top of the series) unless noted. In a few lines: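 Reporter cells (ERR, NTP source) treated with Tox21 10K compounds 18 h, 37 C. Readout: ONE-Glo luminescence, 30 min RT.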

Assay [20] in a line: qHTS assay to identify small molecule agonists of the estrogen related receptor signaling pathway with the pleiotropic PPARgamma coactivator (PGC) from Tox21 10K library (AID 1224842). Also: nearly all actives have a fitted effect of over 15% in size. In a few lines: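 Luminescence from One-Glo (30 min, room temperature) measured after PGC/ERR cells had 18 h at 37 C with pinned compound (23 nL in DMSO). Cells had been seeded at 2,000 per well and pre-incubated 6 h.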
% is scaled to controls: 0 for no effect and ±100 for the full control effect.

Sequence of Thyrotropin receptor (Homo sapiens) (P16473 whole entry, looked up): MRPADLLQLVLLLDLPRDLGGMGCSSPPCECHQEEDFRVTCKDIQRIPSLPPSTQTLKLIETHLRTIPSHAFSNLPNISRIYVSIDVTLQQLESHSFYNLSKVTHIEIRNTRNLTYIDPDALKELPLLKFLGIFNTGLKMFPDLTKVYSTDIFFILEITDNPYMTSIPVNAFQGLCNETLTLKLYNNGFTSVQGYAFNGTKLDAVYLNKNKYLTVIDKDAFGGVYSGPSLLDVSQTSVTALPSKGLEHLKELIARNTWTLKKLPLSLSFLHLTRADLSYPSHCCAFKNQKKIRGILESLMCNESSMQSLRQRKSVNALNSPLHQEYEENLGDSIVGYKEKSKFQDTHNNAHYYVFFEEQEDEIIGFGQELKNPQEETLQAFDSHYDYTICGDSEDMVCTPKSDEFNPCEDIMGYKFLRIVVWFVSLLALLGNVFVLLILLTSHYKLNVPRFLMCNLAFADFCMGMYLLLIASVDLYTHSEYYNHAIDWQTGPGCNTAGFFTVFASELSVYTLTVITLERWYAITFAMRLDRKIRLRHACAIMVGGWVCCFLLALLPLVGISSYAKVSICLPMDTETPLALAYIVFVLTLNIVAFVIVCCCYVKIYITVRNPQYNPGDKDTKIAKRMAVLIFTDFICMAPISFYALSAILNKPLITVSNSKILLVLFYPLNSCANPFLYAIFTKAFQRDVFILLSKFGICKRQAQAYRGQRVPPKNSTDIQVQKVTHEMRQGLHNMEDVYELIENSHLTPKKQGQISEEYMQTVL
Sequence of Luciferin 4-monooxygenase (Photinus pyralis) (P08659 whole entry, looked up): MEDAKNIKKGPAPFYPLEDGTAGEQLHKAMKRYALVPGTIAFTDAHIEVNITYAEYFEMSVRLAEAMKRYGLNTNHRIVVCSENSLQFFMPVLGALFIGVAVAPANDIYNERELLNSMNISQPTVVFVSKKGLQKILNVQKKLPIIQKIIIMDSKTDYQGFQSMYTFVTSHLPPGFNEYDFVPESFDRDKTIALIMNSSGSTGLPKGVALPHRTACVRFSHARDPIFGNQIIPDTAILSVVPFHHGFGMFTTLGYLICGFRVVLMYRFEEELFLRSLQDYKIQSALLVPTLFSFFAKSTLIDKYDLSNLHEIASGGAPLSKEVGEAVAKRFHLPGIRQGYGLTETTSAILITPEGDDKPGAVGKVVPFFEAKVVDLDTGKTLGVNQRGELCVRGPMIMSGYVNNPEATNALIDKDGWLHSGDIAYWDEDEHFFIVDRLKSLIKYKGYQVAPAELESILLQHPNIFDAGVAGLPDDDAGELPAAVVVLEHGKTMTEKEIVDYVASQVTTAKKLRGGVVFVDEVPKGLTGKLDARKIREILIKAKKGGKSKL
Sequence of Nuclear receptor subfamily 1 group I member 3 (Homo sapiens) (Q14994 whole entry, looked up): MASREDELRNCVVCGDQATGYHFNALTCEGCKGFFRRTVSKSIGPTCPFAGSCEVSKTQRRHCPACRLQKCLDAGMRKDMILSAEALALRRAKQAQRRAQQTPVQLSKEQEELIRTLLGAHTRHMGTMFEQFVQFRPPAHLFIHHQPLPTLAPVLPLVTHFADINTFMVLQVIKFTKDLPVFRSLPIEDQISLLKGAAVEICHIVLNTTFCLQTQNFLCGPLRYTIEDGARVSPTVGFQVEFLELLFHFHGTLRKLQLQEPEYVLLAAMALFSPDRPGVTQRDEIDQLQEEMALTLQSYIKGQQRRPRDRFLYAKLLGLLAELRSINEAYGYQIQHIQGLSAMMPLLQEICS

`O=C(OCCOCCO)c1ccccc1Nc1cccc(C(F)(F)F)c1`: the Potency entry in assay [1], in assay [2], in assay [3], in [4], in assay [5] and in assay [6] was “inactive” in each case. The Potency entry in [7], in assay [9], in assay [10] and in [11] was “inactive” in each case. Further, in [8], the result was inactive.
Turning to `CC(Cl)C(Cl)Cl` (stereo unspecified), the Potency result in assay [12], in [2], in assay [3], in assay [13], in assay [6] and in assay [14] was “inactive” each time. For the same compound, the Potency entry in [15], in [16] and in assay [11] was “inactive” each time. Also, the result in assay [8] was inactive.
Regarding `Cc1ccc(/C=N/n2c(-c3ccccc3)csc2=S)cc1`, the Potency result in assay [1], in assay [2], in assay [3], in assay [4], in [13] and in [17] was “inactive” in each case. The Potency entry in [6], in [14], in assay [18], in assay [9], in assay [16] and in assay [10] was “inactive” throughout. Also, the Potency result in [11] is “inactive”. Also, in assay [5], the Potency is 29.8 µM (active). Further, the call in assay [8] was inactive. In addition, the activity change, positive = activation in assay [19] was 4.75% [at 42.5 µM].
For the compound `CCCCCCCCCCCC[N+](C)(C)CC(=O)[O-]`, the Potency result in [1], in assay [2], in assay [3], in [4], in assay [5] and in [6] was “inactive” in each case. The Potency entry in [7], in assay [14], in assay [9], in [16] and in [11] was “inactive” in each case. In assay [8], the compound was called inactive.
For the compound `COCCOC`, the Potency in assay [12] is 1.04 µM (active); in [2], 1.64 µM (active); in assay [4], 9.24 µM (active); in [7], 4.67 µM (active); in assay [18], 1.46 µM (active); in [16] it was 0.74 µM (active). Further, the Potency entry in assay [5], in assay [6], in assay [15], in assay [10] and in assay [11] was “inactive” in each case. The outcome in [8] was inactive. The activity change, positive = activation in assay [19] was -69.9%.
Take `c1ccc(COCc2ccccc2)cc1`: the Potency entry in assay [1], in [2], in assay [3], in assay [4], in assay [5] and in assay [13] was “inactive” throughout. Also, the Potency entry in [17], in [20], in assay [6], in assay [7], in [14] and in assay [18] was “inactive” each time. Moreover, the Potency result in assay [9], in assay [16], in assay [10] and in [11] was “inactive” throughout. Also, the compound was called inactive in assay [8]. Further, the activity change, positive = activation in assay [19] is 0.496%.
As to `O=C(O)C(Cc1cc(I)c(O)c(I)c1)c1ccccc1` (stereo unspecified), the Potency entry in [1], in assay [2], in [3], in assay [4], in [5] and in assay [13] was “inactive” throughout. Besides, the Potency result in assay [6], in assay [7], in assay [15], in assay [9], in assay [16] and in assay [10] was “inactive” each time. Moreover, the Potency result in [11] is “inactive”.
Turning to `CC(=O)Oc1ccc2c(c1)CC[C@@H]1[C@@H]2CC[C@]2(C)[C@@H](O)CC[C@@H]12`, the Potency is 24.5 µM (active) in assay [1], 9.44 µM (active) in assay [5] and 9.52 µM (active) in assay [16]. For the same compound, the Potency result in [2], in [3], in [4], in [13], in [17] and in assay [20] was “inactive” each time. Further, the Potency result in [6], in [7], in assay [14], in [15], in assay [9] and in assay [10] was “inactive” in each case. Moreover, the Potency result in assay [11] was “inactive”. In addition, the outcome in assay [8] was inactive. Also, in assay [19], the activity change, positive = activation is -29.3% [at 42.5 µM].
